According to PubChem BioAssay (NCI):
The panel holds about 83,000 compounds, 20% with a hit somewhere; the sample as a whole holds those more often.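 Compound tested at a single concentration for 48 hours in 96-well plates; a percent growth value below 10 was scored as active.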 Activity calls are given as the source filed them.

Tested on: BT-549 breast
Assay: NCI-60 one-dose screen, 48 h (100 = growth as untreated, 0 = no growth, -100 = all killed)
Conditions: 10 µM unless noted

SMILES | growth
CC(C)(C)c1nn(-c2ccccc2)c2c1CC1(CN2Cc2ccc3c(c2)OCO3)C(=O)c2ccccc2C1=O | 101% (inactive)
COc1ccc(-c2cc(-c3ccc(N(C)C)cc3)nc(NC(=O)c3ccncc3)n2)cc1 | 104% (inactive)
Nc1nc(-c2ccc(F)cc2)cc(-c2cnn(-c3ccccc3)n2)n1 | 119% (inactive)
CC(=O)CC(C)(C)c1ccc(Cl)cc1 | 101% (inactive)
Nc1c(C(=O)Nc2ccccc2Cl)sc2nc3c(cc12)CCCCCC3 | 39.8% (inactive)
O=C(Nc1ccc(Nc2cc(Nc3ccccc3)ncn2)cc1)Nc1cc(C(F)(F)F)ccc1F | 85.3% (inactive)
CCOC(=O)C(Cc1cc(I)c(O)c(I)c1)NC(=O)c1ccccc1 (stereo unspecified) | 101% (inactive)
CC[C@H](Nc1cc(C)nc(N)n1)c1nc2cccc(NCc3ccc(C(=O)NO)cc3)c2c(=O)n1-c1ccccc1 | 49.1% (inactive)
C=C1CCC2C3(C)COC(c4cccc(Cl)c4)OC3CCC2(C)C1/C=C/C1=CCOC1=O (stereo unspecified) | 55.9% (inactive)
CCN(CC)CC(O)CNc1c2ccc([N+](=O)[O-])cc2nc2cc(OC)c(OC)cc12 (stereo unspecified) | -69.8% (active)
COc1cc(-c2c3sc(=O)[nH]c3nc3c2c(=O)[nH]n3C(C)C)cc2c1OCO2 | 105% (inactive)
O=S(=O)(Nc1ccc(F)c(Cl)c1)c1ccc(-c2cnc(C3CC3)o2)cc1 | 36.3% (inactive)
COc1ccc(/C=c2/c(=O)[nH]c3nc4sc(C)c(C)c4c(=O)n23)cc1 | 85.1% (inactive)
Fc1ccc(Cc2ccc(F)cc2)cc1 | 128% (inactive)
CC(C)c1c(C(=O)Nc2ccccc2)c(-c2ccccc2)c(-c2ccc(F)cc2)n1CC[C@@H]1CC=CC(=O)O1 | -30.6% (active)
COc1ccc2nc3cc(Cl)ccc3c(N3CCN(c4ccnc(N5CCN(C)CC5)n4)CC3)c2c1 | 55.5% (inactive)
COc1cc(NCCCCN=C(N)NC(N)=NC(C)C)c2ncccc2c1 | 54.8% (inactive)
CS(=O)CCCCCN=C=S (stereo unspecified) | 2.12% (active)
O=C(CO[N+](=O)[O-])Nc1ccc(C(=O)/C=C/c2ccc3c(c2)OCO3)cc1 | 87.6% (inactive)

SMILES | growth
O=C(CCN1CCOCC1)Nc1ccc(Cn2nnc3c2C(=O)c2nnn(Cc4ccc(NC(=O)CCN5CCOCC5)cc4)c2C3=O)cc1 | 29.6% (inactive)
O=C1Nc2ccccc2/C1=C/C(=N/c1nnc(-c2ccc(Cl)cc2)s1)c1ccccc1 | 31.9% (inactive)
Cc1ccc(SCN2CCN(c3cccc(Cl)c3)CC2)cc1 | 62.7% (inactive)
COc1ccccc1N1CCN(CCn2c(=O)c3c(c4ccccc4n3C)n(C)c2=O)CC1 | 99.3% (inactive)
CS(=O)(CCCCN=C=S)=NC(=O)c1c(F)c(F)c(F)c(F)c1F (stereo unspecified) | 97.1% (inactive)
O=C(Cn1cc(CN2C(=O)c3ccccc3S2(=O)=O)nn1)Nc1ccc([N+](=O)[O-])cc1Cl | 103% (inactive)
c1ccc(-c2nc(N3CCOCC3)c3c4c(sc3n2)CCCCC4)nc1 | 62.8% (inactive)
O=[N+]([O-])c1c(F)cccc1Nc1cccc(F)c1 | 118% (inactive)
CC1(C)CC(=O)C(c2c(-c3ccccc3)[nH]c3[nH]c(=S)[nH]c(=O)c23)=C(O)C1 | 106% (inactive)
O=C([C@@H](COCc1ccccc1)N1C(=O)[C@@H](N2C(=O)OC[C@@H]2c2ccccc2)[C@H]1/C=C/c1ccccc1)N1CCC(CCN2CCCCC2)CC1 | 90% (inactive)
COc1cc(/C=N\NC(=O)CN2CCN(c3cc4c(cc3F)c(=O)c(C(=O)N/N=C/c3ccc(O)c(OC)c3)cn4C3CC3)CC2)ccc1O | 56% (inactive)
CC/C=C\C[C@H](O)C/C=C1/C(=O)C=C[C@@H]1C/C=C\CCCC(N)=O | -12.6% (active)
ClC1=C2NC=NC2n2c(nnc2-c2ccc(Cl)cc2)N1 (stereo unspecified) | 101% (inactive)
COc1ccc(C(=O)c2sc3nc(-c4ccccc4OC)ccc3c2N)cc1OC | 20.9% (inactive)
CCN1CCN(Cc2ccc(NC(=O)Nc3nc4ccc(Oc5ccnc(C(=O)NC)c5)cc4s3)cc2C(F)(F)F)CC1 | -69.1% (active)
COc1ccc2nc3cc(Cl)ccc3c(N3CCN(c4nccc(NCc5ccccc5)n4)CC3)c2c1 | 27.5% (inactive)
C=C1CCC2C3(C)COC(c4ccc(SC)cc4)OC3CCC2(C)C1C/C=C1/C(=O)OCC1O (stereo unspecified) | 64.6% (inactive)
O=c1[nH]c(-c2ccccn2)nc2sc3c(c12)CCCCC3 | 70.1% (inactive)
COc1ccc(C/C(C)=C(\c2ccc(Cl)cc2)c2ccc(OCCN3CCCCCC3)cc2)cc1 | 94.9% (inactive)

Tested on: MDA-MB-435 melanoma
Assay: as above
Conditions: 10 µM unless noted

SMILES | growth
CC(C)(C)c1nn(-c2ccccc2)c2c1CC1(CN2Cc2ccc3c(c2)OCO3)C(=O)c2ccccc2C1=O | 106% (inactive)
COc1ccc(-c2cc(-c3ccc(N(C)C)cc3)nc(NC(=O)c3ccncc3)n2)cc1 | 104% (inactive)
Nc1nc(-c2ccc(F)cc2)cc(-c2cnn(-c3ccccc3)n2)n1 | 106% (inactive)
CC(=O)CC(C)(C)c1ccc(Cl)cc1 | 104% (inactive)
Nc1c(C(=O)Nc2ccccc2Cl)sc2nc3c(cc12)CCCCCC3 | -16.1% (active)
O=C(Nc1ccc(Nc2cc(Nc3ccccc3)ncn2)cc1)Nc1cc(C(F)(F)F)ccc1F | 75.8% (inactive)
CCOC(=O)C(Cc1cc(I)c(O)c(I)c1)NC(=O)c1ccccc1 (stereo unspecified) | 100% (inactive)
CC[C@H](Nc1cc(C)nc(N)n1)c1nc2cccc(NCc3ccc(C(=O)NO)cc3)c2c(=O)n1-c1ccccc1 | -15% (active)
C=C1CCC2C3(C)COC(c4cccc(Cl)c4)OC3CCC2(C)C1/C=C/C1=CCOC1=O (stereo unspecified) | 79.4% (inactive)
CCN(CC)CC(O)CNc1c2ccc([N+](=O)[O-])cc2nc2cc(OC)c(OC)cc12 (stereo unspecified) | -88.4% (active)
COc1cc(-c2c3sc(=O)[nH]c3nc3c2c(=O)[nH]n3C(C)C)cc2c1OCO2 | 104% (inactive)
O=S(=O)(Nc1ccc(F)c(Cl)c1)c1ccc(-c2cnc(C3CC3)o2)cc1 | 2.08% (active)
COc1ccc(/C=c2/c(=O)[nH]c3nc4sc(C)c(C)c4c(=O)n23)cc1 | 86.8% (inactive)
Fc1ccc(Cc2ccc(F)cc2)cc1 | 114% (inactive)
CC(C)c1c(C(=O)Nc2ccccc2)c(-c2ccccc2)c(-c2ccc(F)cc2)n1CC[C@@H]1CC=CC(=O)O1 | 2.54% (active)
COc1ccc2nc3cc(Cl)ccc3c(N3CCN(c4ccnc(N5CCN(C)CC5)n4)CC3)c2c1 | 66.5% (inactive)
COc1cc(NCCCCN=C(N)NC(N)=NC(C)C)c2ncccc2c1 | 110% (inactive)
CS(=O)CCCCCN=C=S (stereo unspecified) | 20.4% (inactive)
O=C(CO[N+](=O)[O-])Nc1ccc(C(=O)/C=C/c2ccc3c(c2)OCO3)cc1 | 62.6% (inactive)

SMILES | growth
O=C(CCN1CCOCC1)Nc1ccc(Cn2nnc3c2C(=O)c2nnn(Cc4ccc(NC(=O)CCN5CCOCC5)cc4)c2C3=O)cc1 | -76.2% (active)
O=C1Nc2ccccc2/C1=C/C(=N/c1nnc(-c2ccc(Cl)cc2)s1)c1ccccc1 | 41.7% (inactive)
Cc1ccc(SCN2CCN(c3cccc(Cl)c3)CC2)cc1 | 89.7% (inactive)
COc1ccccc1N1CCN(CCn2c(=O)c3c(c4ccccc4n3C)n(C)c2=O)CC1 | 106% (inactive)
CS(=O)(CCCCN=C=S)=NC(=O)c1c(F)c(F)c(F)c(F)c1F (stereo unspecified) | 99.1% (inactive)
O=C(Cn1cc(CN2C(=O)c3ccccc3S2(=O)=O)nn1)Nc1ccc([N+](=O)[O-])cc1Cl | 103% (inactive)
c1ccc(-c2nc(N3CCOCC3)c3c4c(sc3n2)CCCCC4)nc1 | 71% (inactive)
O=[N+]([O-])c1c(F)cccc1Nc1cccc(F)c1 | 105% (inactive)
CC1(C)CC(=O)C(c2c(-c3ccccc3)[nH]c3[nH]c(=S)[nH]c(=O)c23)=C(O)C1 | 90.8% (inactive)
O=C([C@@H](COCc1ccccc1)N1C(=O)[C@@H](N2C(=O)OC[C@@H]2c2ccccc2)[C@H]1/C=C/c1ccccc1)N1CCC(CCN2CCCCC2)CC1 | 97.7% (inactive)
COc1cc(/C=N\NC(=O)CN2CCN(c3cc4c(cc3F)c(=O)c(C(=O)N/N=C/c3ccc(O)c(OC)c3)cn4C3CC3)CC2)ccc1O | 55% (inactive)
CC/C=C\C[C@H](O)C/C=C1/C(=O)C=C[C@@H]1C/C=C\CCCC(N)=O | 23.5% (inactive)
ClC1=C2NC=NC2n2c(nnc2-c2ccc(Cl)cc2)N1 (stereo unspecified) | 99.9% (inactive)
COc1ccc(C(=O)c2sc3nc(-c4ccccc4OC)ccc3c2N)cc1OC | 31.7% (inactive)
CCN1CCN(Cc2ccc(NC(=O)Nc3nc4ccc(Oc5ccnc(C(=O)NC)c5)cc4s3)cc2C(F)(F)F)CC1 | -36.5% (active)
COc1ccc2nc3cc(Cl)ccc3c(N3CCN(c4nccc(NCc5ccccc5)n4)CC3)c2c1 | 73.9% (inactive)
C=C1CCC2C3(C)COC(c4ccc(SC)cc4)OC3CCC2(C)C1C/C=C1/C(=O)OCC1O (stereo unspecified) | 61.3% (inactive)
O=c1[nH]c(-c2ccccn2)nc2sc3c(c12)CCCCC3 | 55.7% (inactive)
COc1ccc(C/C(C)=C(\c2ccc(Cl)cc2)c2ccc(OCCN3CCCCCC3)cc2)cc1 | 88.7% (inactive)
